# Mito fusion act: qHTS Assay for Small Molecule Inhibitors of Mitochondrial Division or Activators of Mitochondrial Fusion; S. cerevisiae fusion-defective mutant growth rescue, CellTiterGlo 48 h; Potency, µM (series often up to 46.1 µM), for inactives: at the top dose growth rescue (activation), actives largely listed as activators; AID 485298, 2010; actives 0.23% (n = 320,000); also: % of control where 0% means no effect; nearly all actives have a fitted effect of over 45% in size
#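 Growth-rescue viability read-out: after 48 h at the non-permissive 37C in glycerol/ethanol YPEG, yeast mitochondrial fusion mutants are measured by CellTiterGlo luminescence; compounds (23 nl pinned per well) restoring growth score as division inhibitors or fusion activators.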
# TDP-43 yeast inh: qHTS of TDP-43 Inhibitors. Potency, µM (highest dose often 46.1 µM), for inactives: at the highest dose growth rescue (activation), most hits filed as activators. TDP-43 expressing yeast growth rescue, BacTiter-Glo, 24 h. actives 1.8% (n = 410,000); also: % of control where 0% means no effect; nearly all actives have a fitted effect of over 50% in size
#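 Yeast expressing TDP-43 (pregrown in raffinose, seeded at OD600=0.02 in galactose medium) exposed to compounds 24 hr at 30 deg C. Growth read by BacTiter-Glo luminescence; rescue of toxicity appears as increased signal.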
# aSyn yeast inh: qHTS of alpha-syn Inhibitors | Yeast expressing alpha-synuclein, growth rescue, BacTiter-Glo, 24 h | Potency, µM (titrated, usually from 46.1 µM), for the others: at the highest dose growth rescue (activation), actives largely listed as activators | actives 0.14% (n = 370,000); also: % of control where 0% means no effect; nearly all actives have a fitted effect of over 65% in size
#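 Rescue of yeast growth: cells expressing toxic alpha-synuclein, induced in galactose at OD600 0.02, incubated with compound 24 h at 30 C. ATP luminescence quantified growth; inhibitors of toxicity appear as activators.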
# Abeta rescue: qHTS for compounds that reverse cellular toxicity of Amyloid beta (A-beta) peptide in yeast: Primary Screen; yeast expressing A-beta42, growth rescue, OD600, 48 h; response scale: 0% DMSO, 100% iron-clioquinol control; Potency, µM (highest dose often 46.1 µM), actives largely listed as activators; actives 0.063% (n = 410,000); AID 1347071, 2019; also: nearly all actives have a fitted effect of over 55% in size
#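 Yeast A-beta toxicity model in growth medium with pinned compounds, 48 h at 30 C; growth read as absorbance at 600 nm. Normalized to FeCl3/clioquinol equimolar mix (positive) and DMSO (negative).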
# FUS suppressor: qHTS for Suppressors of FUS Proteinopathy: Primary screen using FUS-linked yeast assay. Potency, µM (doses to about 76.6 µM), hits mostly activators. AID 1347120, 2019. actives 0.24% (n = 390,000). S. cerevisiae FUS-expressing, growth rescue, OD600, 24 h;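 also: plate controls were DMSO vehicle for no effect and reference control for full effect; nearly all actives have a fitted effect of over 55% in size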
#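 Quantitative HTS measuring growth restoration of FUS-toxic yeast. Galactose-induced cells (OD 0.005) were exposed 24hr at 30C to compounds at several concentrations, then absorbance at 600 nm was recorded.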
# Starred values were filed as active, the others as inactive; i = inactive; ? = inconclusive; · = no result shown; ! = not confirmed by another sample; [ ] = remark or other dose. In the library only some 2.2% were active in any assay of this set; here they are far more common. Calls follow the shape of the dose curve; as a rule, active = well fitted curve in the direction sought with a large enough effect; inconclusive = small, poorly fitted or top-dose-only effect, or another doubt; inactive = no such curve, though single readings can be large; an effect the other way counts as inactive or inconclusive. Potency is read from the fitted curve at half-maximal effect.
SMILES,Mito fusion act,TDP-43 yeast inh,aSyn yeast inh,Abeta rescue,FUS suppressor
N#C/C(=C/c1ccc(N2CCCCC2)o1)c1cccc(F)c1,-9%,-25%,2%,i,32µM*
COc1ccc(OC)c(NC(=O)CC2SC(=Nc3ccccc3)N(CCc3ccccn3)C2=O)c1 (stereo not drawn),1%,2%,8%,i,35µM*
CCc1ccc(CNC(=O)c2cc3c(s2)-c2ccccc2OC3)cc1,·,9%,-3%,i,i
C[C@H](CO)N1C[C@H](C)[C@@H](CN(C)S(=O)(=O)c2ccccc2)OCc2cn(nn2)CCCC1=O,·,-13%,-20%,i,i
COc1cccc(C2=CC(c3ccccc3F)n3ncc(C(=O)Nc4ccc(F)cc4)c3N2)c1 (stereo not drawn),·,22µM*,·,i,i
COc1ccc(OCC(O)CN(CCO)CC(O)Cn2ccc3ccccc32)cc1 (stereo not drawn),-1%,-29%,-7%,i,i
Fc1cccc2sc(Nc3nc4cc5c(cc4s3)OCO5)nc12,?,4%,-1%,i,i
COc1ccc([C@H]2CC(=O)C=C(c3ccc4[nH]ccc4c3)C2)cc1OC,18%,22µM*,2%,i,?
Cc1[nH]c2ccccc2c1C(=O)C(C)Sc1nc2ccccc2c(=O)n1Cc1cccnc1 (stereo not drawn),·,·,-1%,·,·
Cc1cc2n(n1)C(c1ccc3c(c1)OCO3)Nc1c(C)cccc1-2 (stereo not drawn),20%,-15%,·,i,i
COc1cc2nc(C)sc2cc1SC,-4%,20µM*,-1%,i,?
N#C/C(=C\c1c(F)cccc1Cl)C(=O)NC1CC1,1%,13µM*,1%,i,i
CCOc1ccccc1-c1nc(-c2ccncc2)no1,4%,18µM*,10%,i,i
CCCCCCCCCCCCCCCC(=O)NCCO,4.1µM*!,0%,0%,i,i
Cn1cc(CCCC(=O)NCc2ccccc2)c2ccccc21,9%,20%,12%,i,i
CCCCCCn1c(=O)n2n(c1=O)[C@@H]1CN(S(=O)(=O)c3ccc(C)cc3)C[C@]1(O)[C@@H](OC(=O)NCc1ccc(OC)c(OC)c1)C2,·,0%,11%,i,22µM*
Cn1cnc2c1c(=O)n(Cc1cccc(Br)c1)c(=O)n2C,12%,?,?,i,i
CC(C)[C@H]1COCCS(=O)(=O)N1Cc1ccc(Cl)cc1,0%,3%,-10%,i,i
Clc1ccccc1Nc1nc(-c2ccncc2)nc2ccccc12,12%,35µM*,1%,i,i
COc1cc(/C=C/C(=O)c2ccc3c(c2)OCCO3)cc(OC)c1OC,-18%,?,8%,i,i
CCC(=O)Nc1cccc(-c2cn3c(C)csc3n2)c1,·,16%,·,i,i
O=S(=O)(CC1NCc2cc(F)ccc21)NCCc1ccccc1 (stereo not drawn),·,·,·,·,i
Clc1ccccc1-c1nnc(SCc2nc(-c3ccccc3)no2)n1-c1ccccc1,·,?,·,i,i
Cc1ccc(CCNS(=O)(=O)c2cc(-c3cc(C)no3)ccc2C)cc1,·,22µM*,·,i,i
C#CCOCCOCCOCCNc1nc(N2CCN(C(=O)CCCCCCCCCCNC(=O)[C@H](CO)n3cc(CCCSC)nn3)CC2)nc(N2CCN(C(=O)CCCCCCCCCCNC(=O)[C@H](CCCCN)n3cc(CCO)nn3)CC2)n1,·,?,-23%,i,13µM*
SMILES,Mito fusion act,TDP-43 yeast inh,aSyn yeast inh,Abeta rescue,FUS suppressor
Cc1ccc(-c2onc(C)c2C)cc1S(=O)(=O)N1CCC(C)CC1,·,20%,·,i,?
COC(=O)c1cc(-c2c(C)oc3cc(OC)ccc3c2=O)c(C)o1,3%,-13%,-31%,i,i
COc1ccc(NC(=O)c2cc(-c3ccccc3Cl)on2)cc1,4%,14%,-9%,i,i
COc1ccccc1Cc1c(-c2ccc(C)cc2)nc2c(C)cc(Br)cn12,·,35µM*,11%,i,?
Cc1ccc(C(=O)Nc2cccc(N(C)S(C)(=O)=O)c2)cc1S(=O)(=O)Nc1ccccc1,-2%,-24%,10%,i,35µM*
CCOc1ccc(S(=O)(=O)NCCc2sc(-c3ccc(C)cc3)nc2C)cc1,·,?,·,i,i
O=c1oc2ccccc2cc1-c1nc(-c2cccs2)no1,·,18%[9.22 µM],·,i,i
CCOC(=O)N1CCN(C(=O)CN(c2ccc(C)cc2C)S(=O)(=O)c2ccccc2)CC1,·,23%,5%,i,i
COc1ccc(-c2nc3sc(CCNS(=O)(=O)c4ccccc4)c(C)n3n2)cc1,·,?,·,i,i
COc1ccccc1Cn1c(CNS(=O)(=O)c2ccc(C(C)C)cc2)nc2cccnc21,·,0%,·,i,i
CCOC(=O)c1c(-c2ccccc2)csc1NC(=O)CCN1CCOCC1,11µM*,-1%,3%,i,·
CCn1cc(CNC(=O)c2cc(-c3ccc(C)cc3)nc3ccc(Br)cc23)c(C)n1,·,14%,·,i,i
COc1ccc(Oc2nnnn2-c2ccccc2)cc1,2%,11µM*,-6%,i,i
CCOc1ccc2cc(/C=C/C(=O)c3ccco3)c(Cl)nc2c1,-2%,7.9µM*,-1%,i,i
S=C1SCCCN1Cc1ccc(Cl)cc1,·,11µM*,2%,i,i
Cc1ccc(NC(=O)C2CCN(c3nn4c(=O)cc(C)nc4s3)CC2)cc1,·,14%,·,i,i
COc1ccccc1NC(=O)CSc1ccc(-c2cccs2)nn1,14%,22µM*,-18%,i,i
CCCNC(=O)N(C)C[C@@H]1Oc2cc(C#C[C@H](C)O)ccc2S(=O)(=O)N([C@H](C)CO)C[C@H]1C,·,6%,5µM*,i,i
O=Cc1ccc(N2N=C(c3ccccc3)CC2c2ccccc2)cc1 (stereo not drawn),8.9µM*,14%,6%,i,i
CC(=O)Nc1cccc(Oc2nc(NC(C)C)nc3cc(-c4ccccc4)sc23)c1,·,25µM*,1%,i,?
COc1ccc(C(=O)Nc2cccc(N(C)S(C)(=O)=O)c2)cc1OC,-3%,-1%,0%,i,i
c1ccc(-c2cc3nc(NCc4cccs4)ccn3n2)cc1,·,?,10%,?,i
COc1cccc(-c2nnc(-c3ccco3)o2)c1,11%,16µM*,-12%,i,i
COC(=O)C[C@H]1C=C[C@@H](NC(=O)c2ccncc2)[C@@H](CO)O1,·,12%,-9%,i,i
O=C(Nc1c(C(=O)Nc2ccccc2F)oc2ccccc12)c1cc2ccccc2o1,·,12%,·,i,i
COc1ccc(-c2nc(C(=O)NCC3CCCO3)cc3c2[nH]c2ccccc23)cc1 (stereo not drawn),-13%,0%,-4%,i,?
